From PubChem BioAssay
Shown are actives, neighbours in structure and some others; about 2.3% of the full set was active somewhere.
FAS TE block – FAS thioesterase domain inhibitors, primary screen, biochemical, fluorescence intensity, uHTS; Fatty acid synthase (Homo sapiens), P49327; recombinant FAS-TE, OMFH fluorogenic substrate, fluorescence endpoint; inhibition, % at 15 µM; actives 0.67% (n = 360,000);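 active means compounds whose normalised, plate-corrected inhibition of enzyme fluorescence in the single-dose primary screen is 50% or more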;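 further: 0% = DMSO with enzyme and 100% = substrate without enzyme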
Calpain2 inh – inhibitors of pig calpain II, primary screen, biochemical, fluorogenic peptide substrate, 1536-well; actives 0.37% (n = 220,000); inhibition, % at 16 µM; AID 1236, 2008; purified calpain II, 30 min;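 active means inhibition above about 50%, limit read from the data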
H9c2 protect – cardioprotection against H2O2-induced cell death, primary screen, uHTS, H9c2 cells, ATPLite luminescence; H9c2 cardiomyocytes, H2O2 injury protection, 2 h; protection from H2O2 cell death, % at 20 µM; actives 0.63% (n = 360,000); AID 588492, 2011;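 active means compounds giving at least 50% protection of heart cells from peroxide-induced death in the single-dose screen, raw or plate-pattern-corrected value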;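 further: 0% = DMSO wells with peroxide and 100% = DMSO wells without peroxide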
TAG inh – inhibitors of triacylglycerol accumulation, primary screen, cell-based, uHTS, fluorescence, H9c2; AID 651582, 2012; H9c2 cells, Nile Red lipid (TAG) fluorescence; cells loaded with 200 µM oleic acid; actives 0.66% (n = 230,000); inhibition, % at 12.5 µM;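 active means pattern-corrected inhibition of lipid staining of at least 50% with the nuclear-stain viability signal not falling by more than 50%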;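 further: 0% = DMSO wells and 100% = triacsin C control wells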
MIN6 prolif-1 – inducers of MIN6 beta-cell proliferation, primary screen, ATP luminescence, uHTS | AID 2380, 2010 | MIN6 cells proliferation, ATPlite luminescence, 48 h; cells starved in 0.2% serum; 100% = growth in 10% serum | proliferation, % at 10 µM | actives 0.29% (n = 330,000);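 active means compounds whose signal lies at least 3.5 SD above the mean of all wells on their plate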;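 further: 0% = DMSO-treated cells in low-serum medium and 100% = 10% serum control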
aDG glyco act – activators of alpha-DG glycosylation, primary screen, uHTS, Pro5-aDG cells, AlphaScreen. actives 0.22% (n = 360,000). AID 624168, 2012. alpha-DG glycosylation AlphaScreen (IIH6); 0% Pro5, 100% B10-LARGE cell signal. activation, % at 10 µM;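 active means activation of at least 8% versus controls, or a plate z-score of at least 8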;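 further: Pro5 are CHO cells carrying HIG-tagged alpha-DG that lacks glycosylation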
MIN6 prolif-2 – inducers of beta-cell proliferation in MIN6, confirmation, MIN6 cells, mouse; shares compounds with MIN6 prolif-1; ATPlite luminescence, 48 h; cells kept in 0.2% serum; scaled between 0.2% and 10% serum; proliferation increase, % at 50 µM; 920 tested, under 10 active;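 active means proliferation increase above 40% at any of the four tested concentrations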
Numbers without * were called inactive; . = no result shown.

SMILES	FAS TE block	Calpain2 inh	H9c2 protect	TAG inh	MIN6 prolif-1	aDG glyco act	MIN6 prolif-2
O=S(=O)(Nc1ccc(C(O)(C(F)(F)F)C(F)(F)F)cc1)c1cccc2cccnc12	13	.	-6	-9	.	0	.
COc1ccc(C)cc1NC(=O)CSc1ccc(-c2ccccn2)nn1	9	.	47	-29	-1	2	.
CCOc1ncccc1C(=O)Nc1ccc(C)cn1	-6	.	-3	8	11*	0	2
CCN1C(=O)[C@@H]2[C@@H](c3ccc(-c4ccc(OC)cc4)cc3)N3CCCC[C@@]3(C(=O)OC)[C@@H]2C1=O	18	.	8	-12	-6	0	.
Cc1ccc2c(c1)[C@H]1[C@H](CO2)[C@H](c2ccccc2)[C@]2(C)C(=O)N(Cc3ccccc3)CC(=O)N12	20	.	5	-19	-5	0	.
COc1ccc([C@H]2CC(=O)C[C@@H](CCn3cc(-c4ccc(F)cc4)nn3)O2)cc1	-1	.	.	.	.	0	.
COc1ccccc1NC(=O)C(C)OC(=O)C1CCN(S(=O)(=O)c2ccc(C)c(C)c2)CC1 (centres undefined)	24	.	-2	1	16*	0	-5
O=C(c1ccc(N2CCOCC2)c([N+](=O)[O-])c1)N1CCN(Cc2ccccc2)CC1	-57	.	-1	.	5.8*	0	-2
COc1ccc2[nH]c3c(c2c1)CCN1C(=O)C(CC(=O)NCCCN(C)C)C[C@H](C(=O)N2CCCCC2)[C@@]31CCc1ccccc1 (some centres undefined)	4	.	12	13	.	0	.
O=C(N/N=C/c1cc2c(cc1Cl)OCO2)c1cccc(Br)c1	12	.	-7	.	11*	2	-2
O=C1NC(Cc2ccccc2)c2nc3ccc(F)cc3c(=O)n2-c2ccccc21 (centres undefined)	.	.	.	.	1	.	.
COCCSc1ccccc1C(=O)N1CCc2ccccc21	-4	.	5	.	0	0	.
Cc1ccccc1CNC(=O)c1ccccc1N	-6	-185	7	.	8.4*	0	-2
Cc1ccc(-c2cn(-c3ccccc3)c(SCC(N)=O)n2)cc1C	0	0	-2	.	7.6*	0	-6
CCCCC[C@H](C)N1C[C@@H](COCc2ccccc2)Oc2cc(N3CCC[C@H]3C(N)=O)ccc2S1(=O)=O	23	.	.	.	.	1	.
COc1cc(CNC(=O)c2ccc3c(c2)S(=O)(=O)c2ccccc2C3=O)cc(OC)c1	23	.	10	.	15*	0	3
O=C(Nc1ccc(S(=O)(=O)O)cc1)c1ccc2c(c1)S(=O)(=O)c1ccccc1C2=O	-10	.	3	-10	14*	0	-1
CC1(C(=O)NCc2ccccc2)CSCC(=O)N1CCOc1ccccc1 (centres undefined)	.	.	.	.	.	0	.
Cc1ccc(C(C(=O)NC2CCCCC2)N(CC2CCCO2)C(=O)CNC(=O)c2ccco2)cc1 (centres undefined)	-8	19	2	3	5.5*	0	-1
CC(=O)c1ccc(OCC(=O)NC2CCS(=O)(=O)C2)cc1 (centres undefined)	-6	-15	3	.	5.0*	0	0
CC(C)(C)N1CCC1C(N)=O (centres undefined)	.	14	.	.	.	.	.
CCOc1ccc(NC(=O)CN(C)C(=O)Cc2c[nH]c3ccccc23)cc1OCC	-7	.	2	17	-3	0	.
c1cncc(-c2nc(N3CCOCC3)c3ccccc3n2)c1	-5	39	14	.	4.8*	0	2
CCCCN1C(=O)C(CC(=O)NC2CC2)CC(C(=O)N(C(C)C)C(C)C)=C1C (centres undefined)	-6	.	4	14	.	0	.
COCCCn1c(=O)/c(=C\c2ccc(OC(F)F)c(OC)c2)s/c1=C(/C#N)C(N)=O	-18	-23	-2	14	9.0*	0	-1
SMILES	FAS TE block	Calpain2 inh	H9c2 protect	TAG inh	MIN6 prolif-1	aDG glyco act	MIN6 prolif-2
CCOc1ccccc1/C=C/c1onc(C)c1S(=O)(=O)N1CCC(C(=O)N(CC)CC)CC1	22	.	1	.	4.8*	0	-6
Cc1ccccc1S(=O)(=O)NC(=O)C1(C)CCN1C(=O)c1c(C)noc1C (centres undefined)	-8	.	8	-1	.	0	.
CC1CCCN(CCCNC(=O)c2nn(C)c3c2CS(=O)(=O)c2ccccc2-3)C1 (centres undefined)	-7	.	11	.	7.0*	0	0
COc1ccccc1Cc1c(-c2ccco2)nc2c3ccccc3ccn12	20	.	.	.	.	0	.
CCNC(=O)C1(C)CCN(C(=O)c2ccc(OC)cc2)C1 (centres undefined)	-7	.	-3	8	.	0	.
CC1(C)CC2CC(C)(CN2C(=O)COC(=O)c2cccc([N+](=O)[O-])c2)C1 (centres undefined)	44	.	1	-4	7.4*	0	-1
O=C(C[C@@H]1C/C=C\C[C@@H](Cc2ccc(F)cc2)C(=O)OC[C@@H]2CCCN2C1=O)NCCO	-4	.	3	-3	0	0	.
O=C1C=CC(n2cc(F)c(=O)[nH]c2=O)O1 (centres undefined)	-9	.	8	23	.	0	.
O=C(O)CCc1ccc(-c2ccc(Cl)cc2)n1CC(=O)O	-2	-9	6	.	5.8*	0	0
CCN(CCn1cccn1)Cc1nc(-c2ccc(OC)cc2)no1	-2	-7	-9	7	7.2*	0	-2
CC(=O)Nc1ccc(CN2CCCCCC2)cc1	-3	.	6	-3	5.5*	0	2
CCOc1ccccc1NC(=O)Cn1[nH]c(=O)c2ccccc2c1=O	-2	-2	12	-6	-4	0	.
CCN1C(=O)N(CC)C2C1N(C(C)=O)C(=O)N2C(C)=O (centres undefined)	-8	-12	7	1	8.2*	0	-1
COc1nc(N/N=C/c2ccc(C)cc2)nc(N2CCCCC2)n1	-4	0	-4	.	7.4*	0	-1
CC(=O)NC(c1ccco1)c1cc(Cl)c2cccnc2c1O (centres undefined)	11	.	30	0	.	0	.
O=c1[nH]c(CN2CCCCC2)ccc1O	-6	.	-1	-3	.	0	.
O=C(CN1C(=O)S/C(=C/c2cccs2)C1=O)N1CCCC1	-3	.	0	10	10*	0	3
O=C(NCC(=O)N(Cc1ccc(F)cc1)C(C(=O)NC1CCCC1)c1ccco1)c1ccco1 (centres undefined)	-3	-66	20	-1	7.1*	0	-2
CC1CCCC(NC(=O)C2c3ccccc3C(=O)N2Cc2cccs2)C1C (centres undefined)	3	17	1	.	0.0*	0	-6
